The supplement of paper PMC11732987, “Enantioselective OTUD7B fragment discovery through chemoproteomics screening and high-throughput optimisation” (Communications Chemistry, 2025)

Key:
Test in all cases: log2 ratio of Biotin-Ahx-Ub-VS probe labelling (fragment/DMSO); higher = less target engagement (more negative = stronger competition), active = hit call of the paper (q ≤ 0.05, log2 ratio ≤ -1)
Settings in all cases: compound concentration: 200 uM; treatment time: 3 h
USP19 = molecular target: T1, USP19 (UniProt O94966)
T1 sequence (whole entry): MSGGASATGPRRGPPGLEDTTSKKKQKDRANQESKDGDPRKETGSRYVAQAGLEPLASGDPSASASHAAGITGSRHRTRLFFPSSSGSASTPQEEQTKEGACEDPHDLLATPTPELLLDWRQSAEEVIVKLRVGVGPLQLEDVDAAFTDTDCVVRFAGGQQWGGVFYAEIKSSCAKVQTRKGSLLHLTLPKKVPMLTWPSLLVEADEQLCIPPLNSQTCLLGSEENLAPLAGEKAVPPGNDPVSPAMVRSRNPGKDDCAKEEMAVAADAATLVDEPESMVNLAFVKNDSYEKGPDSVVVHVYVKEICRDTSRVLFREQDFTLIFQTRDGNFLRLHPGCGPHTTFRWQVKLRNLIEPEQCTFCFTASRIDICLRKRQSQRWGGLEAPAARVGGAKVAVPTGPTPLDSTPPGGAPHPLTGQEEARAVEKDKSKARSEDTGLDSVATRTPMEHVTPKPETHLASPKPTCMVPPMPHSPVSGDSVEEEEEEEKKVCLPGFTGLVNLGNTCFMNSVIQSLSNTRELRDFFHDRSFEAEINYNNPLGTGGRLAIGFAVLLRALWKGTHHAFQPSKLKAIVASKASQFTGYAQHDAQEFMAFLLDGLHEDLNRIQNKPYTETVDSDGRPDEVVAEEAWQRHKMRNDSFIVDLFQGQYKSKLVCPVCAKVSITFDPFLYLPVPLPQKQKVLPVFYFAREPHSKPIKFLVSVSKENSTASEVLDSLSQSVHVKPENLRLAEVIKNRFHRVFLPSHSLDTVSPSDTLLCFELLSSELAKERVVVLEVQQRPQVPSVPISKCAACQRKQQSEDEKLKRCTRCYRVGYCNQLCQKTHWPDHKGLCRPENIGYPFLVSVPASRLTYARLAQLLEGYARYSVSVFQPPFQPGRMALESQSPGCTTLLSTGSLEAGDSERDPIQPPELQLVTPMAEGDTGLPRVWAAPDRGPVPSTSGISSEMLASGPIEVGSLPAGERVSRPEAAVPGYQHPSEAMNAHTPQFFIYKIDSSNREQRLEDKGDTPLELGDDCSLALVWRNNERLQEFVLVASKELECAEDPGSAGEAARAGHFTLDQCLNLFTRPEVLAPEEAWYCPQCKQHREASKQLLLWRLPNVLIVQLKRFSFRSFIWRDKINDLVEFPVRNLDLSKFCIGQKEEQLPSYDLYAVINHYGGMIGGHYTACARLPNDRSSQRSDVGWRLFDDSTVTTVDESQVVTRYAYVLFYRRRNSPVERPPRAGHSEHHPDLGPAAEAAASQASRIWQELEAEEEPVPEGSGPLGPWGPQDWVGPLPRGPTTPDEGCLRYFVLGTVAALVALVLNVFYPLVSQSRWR
Outline: (§1)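 HEK293T lysate (495 µg per sample, in Tris/CHAPS/IGEPAL buffer with protease inhibitors) was exposed in triplicate for 3 h to fragment at 200 µM or to vehicle, then to Biotin-Ahx-Ub-VS at 0.5 µM final for 1 h. Labelled DUBs were enriched on NeutrAvidin, digested with LysC and trypsin, and analysed by diaPASEF LC-MS/MS. Spectronaut label-free quantities were normalised to the global median, and values are average log2 ratios of fragment over vehicle from an unpaired t-test. Only proteins with ≥2 unique peptides were used.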

USP22 = molecular target: T2, USP22 (UniProt Q9UPT9)
T2 sequence (whole entry): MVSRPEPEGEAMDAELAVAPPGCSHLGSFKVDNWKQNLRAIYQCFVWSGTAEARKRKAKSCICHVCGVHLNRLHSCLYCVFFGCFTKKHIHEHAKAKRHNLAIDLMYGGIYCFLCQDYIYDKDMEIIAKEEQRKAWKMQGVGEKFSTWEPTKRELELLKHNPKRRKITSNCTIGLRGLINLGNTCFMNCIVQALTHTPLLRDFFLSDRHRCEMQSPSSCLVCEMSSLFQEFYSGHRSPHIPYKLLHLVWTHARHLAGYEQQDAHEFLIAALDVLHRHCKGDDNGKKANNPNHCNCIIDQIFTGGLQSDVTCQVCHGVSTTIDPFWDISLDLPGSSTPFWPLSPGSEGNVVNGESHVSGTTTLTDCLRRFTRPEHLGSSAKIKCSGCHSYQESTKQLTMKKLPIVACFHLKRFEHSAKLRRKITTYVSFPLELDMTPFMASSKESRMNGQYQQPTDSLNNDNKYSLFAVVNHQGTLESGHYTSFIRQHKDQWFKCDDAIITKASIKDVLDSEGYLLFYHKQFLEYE
Outline: as §1

USP24 = USP24 (UniProt Q9UPU5)
Sequence of USP24 (Q9UPU5 whole entry): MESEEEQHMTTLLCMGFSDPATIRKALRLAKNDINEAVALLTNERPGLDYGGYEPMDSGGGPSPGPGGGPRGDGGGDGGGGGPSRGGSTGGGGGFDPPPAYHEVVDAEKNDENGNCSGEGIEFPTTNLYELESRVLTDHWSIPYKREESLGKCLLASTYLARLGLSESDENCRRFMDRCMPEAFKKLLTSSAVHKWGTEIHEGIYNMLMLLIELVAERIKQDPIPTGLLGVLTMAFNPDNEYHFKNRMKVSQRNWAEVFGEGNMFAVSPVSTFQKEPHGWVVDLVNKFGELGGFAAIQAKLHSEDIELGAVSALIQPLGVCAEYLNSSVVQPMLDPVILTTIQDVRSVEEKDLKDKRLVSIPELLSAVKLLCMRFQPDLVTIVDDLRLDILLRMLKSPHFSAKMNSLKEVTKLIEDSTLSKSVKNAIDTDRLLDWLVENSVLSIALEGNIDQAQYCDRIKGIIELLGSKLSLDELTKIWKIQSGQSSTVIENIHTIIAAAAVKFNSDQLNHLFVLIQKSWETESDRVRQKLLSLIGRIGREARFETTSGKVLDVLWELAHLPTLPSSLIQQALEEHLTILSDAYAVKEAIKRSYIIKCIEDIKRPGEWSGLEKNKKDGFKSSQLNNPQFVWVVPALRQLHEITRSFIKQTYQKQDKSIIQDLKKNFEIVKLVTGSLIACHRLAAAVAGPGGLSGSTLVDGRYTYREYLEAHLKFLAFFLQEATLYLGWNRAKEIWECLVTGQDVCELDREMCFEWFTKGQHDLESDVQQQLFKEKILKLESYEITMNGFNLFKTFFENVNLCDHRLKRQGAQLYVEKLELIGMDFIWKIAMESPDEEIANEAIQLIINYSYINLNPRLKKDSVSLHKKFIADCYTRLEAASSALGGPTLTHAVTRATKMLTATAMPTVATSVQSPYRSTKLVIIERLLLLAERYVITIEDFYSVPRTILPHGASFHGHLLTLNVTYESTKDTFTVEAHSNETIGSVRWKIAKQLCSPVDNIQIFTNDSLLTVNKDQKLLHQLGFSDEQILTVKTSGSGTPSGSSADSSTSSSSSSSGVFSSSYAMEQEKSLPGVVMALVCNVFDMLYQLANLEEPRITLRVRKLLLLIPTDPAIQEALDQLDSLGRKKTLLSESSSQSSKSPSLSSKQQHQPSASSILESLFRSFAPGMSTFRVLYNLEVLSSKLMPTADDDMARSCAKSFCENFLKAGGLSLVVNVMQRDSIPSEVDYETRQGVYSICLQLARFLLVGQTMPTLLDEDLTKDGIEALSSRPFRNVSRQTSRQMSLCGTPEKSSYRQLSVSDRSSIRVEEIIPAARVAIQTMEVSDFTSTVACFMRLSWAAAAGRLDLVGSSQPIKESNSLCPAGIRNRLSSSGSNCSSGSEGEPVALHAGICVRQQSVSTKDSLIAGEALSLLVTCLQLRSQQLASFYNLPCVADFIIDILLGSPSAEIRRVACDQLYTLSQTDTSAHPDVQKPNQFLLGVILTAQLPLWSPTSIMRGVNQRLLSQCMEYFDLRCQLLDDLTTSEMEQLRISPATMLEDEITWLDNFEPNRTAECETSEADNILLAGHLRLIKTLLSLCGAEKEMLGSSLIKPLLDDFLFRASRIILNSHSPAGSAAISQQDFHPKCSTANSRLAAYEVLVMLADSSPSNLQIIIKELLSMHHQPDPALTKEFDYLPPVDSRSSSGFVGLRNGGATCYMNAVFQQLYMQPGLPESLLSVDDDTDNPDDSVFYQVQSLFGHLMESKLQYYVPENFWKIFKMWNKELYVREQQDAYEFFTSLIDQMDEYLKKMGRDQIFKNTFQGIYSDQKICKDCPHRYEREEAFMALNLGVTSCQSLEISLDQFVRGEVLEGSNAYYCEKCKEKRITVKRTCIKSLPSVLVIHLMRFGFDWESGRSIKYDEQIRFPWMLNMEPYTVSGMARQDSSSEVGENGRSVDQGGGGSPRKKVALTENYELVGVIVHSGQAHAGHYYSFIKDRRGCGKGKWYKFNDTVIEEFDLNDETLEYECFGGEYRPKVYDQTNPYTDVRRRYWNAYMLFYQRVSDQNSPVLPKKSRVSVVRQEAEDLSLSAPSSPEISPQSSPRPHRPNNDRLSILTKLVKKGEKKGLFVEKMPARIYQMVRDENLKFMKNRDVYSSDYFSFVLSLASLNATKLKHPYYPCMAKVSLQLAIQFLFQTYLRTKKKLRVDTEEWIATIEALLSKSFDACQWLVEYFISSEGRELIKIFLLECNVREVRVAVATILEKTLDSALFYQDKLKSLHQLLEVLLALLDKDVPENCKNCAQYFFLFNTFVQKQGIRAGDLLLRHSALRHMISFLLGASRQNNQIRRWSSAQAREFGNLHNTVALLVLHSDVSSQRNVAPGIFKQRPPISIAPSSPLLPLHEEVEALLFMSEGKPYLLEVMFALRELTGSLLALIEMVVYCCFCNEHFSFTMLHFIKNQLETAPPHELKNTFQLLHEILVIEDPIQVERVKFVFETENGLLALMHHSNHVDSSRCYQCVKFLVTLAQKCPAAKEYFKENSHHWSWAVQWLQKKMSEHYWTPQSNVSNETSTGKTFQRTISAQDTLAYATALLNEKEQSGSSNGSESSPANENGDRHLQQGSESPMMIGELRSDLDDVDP
Outline: as §1

USP25 = molecular target: T3, USP25 (UniProt Q9UHP3)
T3 sequence (whole entry): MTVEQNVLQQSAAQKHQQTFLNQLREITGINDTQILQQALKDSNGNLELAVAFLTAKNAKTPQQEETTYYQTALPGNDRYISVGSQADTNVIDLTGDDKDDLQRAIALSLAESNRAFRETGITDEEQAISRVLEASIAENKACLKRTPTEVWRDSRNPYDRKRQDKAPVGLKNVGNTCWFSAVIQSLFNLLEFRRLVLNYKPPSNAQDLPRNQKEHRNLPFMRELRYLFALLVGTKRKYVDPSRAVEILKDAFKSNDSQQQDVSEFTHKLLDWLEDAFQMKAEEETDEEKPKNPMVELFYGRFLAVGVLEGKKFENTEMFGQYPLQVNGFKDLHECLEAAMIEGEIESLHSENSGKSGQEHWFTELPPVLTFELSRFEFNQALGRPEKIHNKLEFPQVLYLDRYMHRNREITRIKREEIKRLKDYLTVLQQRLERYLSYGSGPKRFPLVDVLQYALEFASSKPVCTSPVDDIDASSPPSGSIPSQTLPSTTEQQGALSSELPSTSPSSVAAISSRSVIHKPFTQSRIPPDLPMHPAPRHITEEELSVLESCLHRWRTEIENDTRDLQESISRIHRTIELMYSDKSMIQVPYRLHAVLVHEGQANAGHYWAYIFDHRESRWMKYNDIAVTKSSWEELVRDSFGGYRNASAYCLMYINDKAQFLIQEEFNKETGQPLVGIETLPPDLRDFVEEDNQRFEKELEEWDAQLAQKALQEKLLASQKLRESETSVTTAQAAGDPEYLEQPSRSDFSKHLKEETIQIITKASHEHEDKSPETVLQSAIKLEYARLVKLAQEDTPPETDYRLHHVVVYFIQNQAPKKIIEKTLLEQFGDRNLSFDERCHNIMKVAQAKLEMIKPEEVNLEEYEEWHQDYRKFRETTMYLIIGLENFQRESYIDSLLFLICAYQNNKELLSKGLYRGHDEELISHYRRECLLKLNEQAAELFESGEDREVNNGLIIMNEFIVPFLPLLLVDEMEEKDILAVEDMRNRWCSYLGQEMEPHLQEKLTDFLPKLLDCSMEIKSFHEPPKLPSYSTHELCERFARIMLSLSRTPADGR
Outline: as §1

USP28 = molecular target: T4, USP28 (UniProt Q96RU2)
T4 sequence (whole entry): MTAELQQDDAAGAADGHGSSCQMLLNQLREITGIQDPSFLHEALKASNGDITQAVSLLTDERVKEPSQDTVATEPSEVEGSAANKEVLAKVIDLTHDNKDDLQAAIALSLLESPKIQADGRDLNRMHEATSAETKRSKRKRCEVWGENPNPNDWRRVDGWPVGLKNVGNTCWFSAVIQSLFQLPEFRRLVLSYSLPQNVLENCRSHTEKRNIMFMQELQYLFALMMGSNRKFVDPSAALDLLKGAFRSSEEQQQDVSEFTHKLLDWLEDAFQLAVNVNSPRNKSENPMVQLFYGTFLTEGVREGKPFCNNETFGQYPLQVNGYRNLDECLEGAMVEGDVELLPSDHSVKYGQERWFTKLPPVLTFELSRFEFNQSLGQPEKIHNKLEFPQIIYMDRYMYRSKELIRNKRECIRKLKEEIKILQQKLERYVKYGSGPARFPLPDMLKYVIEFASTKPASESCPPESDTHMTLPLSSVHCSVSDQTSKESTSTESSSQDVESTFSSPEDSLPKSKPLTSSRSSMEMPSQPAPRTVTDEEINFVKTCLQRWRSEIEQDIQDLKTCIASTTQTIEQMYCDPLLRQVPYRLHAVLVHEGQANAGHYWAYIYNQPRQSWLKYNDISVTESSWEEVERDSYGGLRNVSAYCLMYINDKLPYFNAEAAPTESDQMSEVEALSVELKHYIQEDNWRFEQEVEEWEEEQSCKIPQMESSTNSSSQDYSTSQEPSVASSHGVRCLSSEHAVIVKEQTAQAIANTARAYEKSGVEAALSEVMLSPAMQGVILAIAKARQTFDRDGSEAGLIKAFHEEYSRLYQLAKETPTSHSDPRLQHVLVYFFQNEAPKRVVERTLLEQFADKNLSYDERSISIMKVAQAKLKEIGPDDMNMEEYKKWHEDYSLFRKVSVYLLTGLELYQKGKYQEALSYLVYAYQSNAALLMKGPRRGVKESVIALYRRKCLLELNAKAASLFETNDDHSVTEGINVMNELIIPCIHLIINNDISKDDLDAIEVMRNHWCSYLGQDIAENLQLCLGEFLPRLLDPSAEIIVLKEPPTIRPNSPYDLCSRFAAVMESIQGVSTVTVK
Outline: as §1

Measured: log2 ratio of Biotin-Ahx-Ub-VS probe labelling

O=C(CCl)N1CCC(c2ccn[nH]2)C1 (stereo not given)
inactive: USP19 -0.276 | USP22 -0.234 | USP24 -0.326 | USP25 -0.433 | USP28 -0.425
